{"source": "PubChem BioAssay (NCATS)", "key": {"[1]": {"molecular_target": "Nicotinamide N-methyltransferase (Homo sapiens) (UniProt P40261)", "sequence (P40261 whole entry, looked up)": "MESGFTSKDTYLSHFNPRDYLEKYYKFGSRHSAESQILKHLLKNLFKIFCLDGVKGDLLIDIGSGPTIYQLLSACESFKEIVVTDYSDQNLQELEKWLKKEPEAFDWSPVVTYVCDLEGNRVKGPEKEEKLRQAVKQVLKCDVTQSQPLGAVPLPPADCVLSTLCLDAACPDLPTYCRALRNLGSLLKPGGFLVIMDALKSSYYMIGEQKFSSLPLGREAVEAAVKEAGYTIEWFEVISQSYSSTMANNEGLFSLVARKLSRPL", "assay": "Confirmatory Screen for Target Class Profiling of Small Molecule Inhibitors of Methyltransferases (AID 1745852)", "conditions": "MTase-Glo luminescence, SAH detection, recombinant enzyme; measured here: NNMT max response; stronger effect = lower value"}, "[2]": {"molecular_target": "Phenylethanolamine N-methyltransferase (Homo sapiens) (UniProt P11086)", "sequence (P11086 whole entry, looked up)": "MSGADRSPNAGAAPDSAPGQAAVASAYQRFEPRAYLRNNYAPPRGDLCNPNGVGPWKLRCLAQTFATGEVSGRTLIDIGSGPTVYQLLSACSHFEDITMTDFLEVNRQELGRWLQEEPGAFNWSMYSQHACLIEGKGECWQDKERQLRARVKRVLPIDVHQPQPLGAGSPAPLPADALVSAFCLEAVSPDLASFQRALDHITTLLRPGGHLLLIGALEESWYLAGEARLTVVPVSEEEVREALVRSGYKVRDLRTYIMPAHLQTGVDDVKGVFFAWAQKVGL", "assay": "Confirmatory Screen for Target Class Profiling of Small Molecule Inhibitors of Methyltransferases (AID 1745852)", "conditions": "MTase-Glo luminescence, SAH detection, recombinant enzyme; measured here: PNMT max response; stronger effect = lower value"}, "[3]": {"molecular_target": "Metallo-beta-lactamase type 2 (Klebsiella pneumoniae) (UniProt C7C422)", "sequence (C7C422 whole entry, looked up)": "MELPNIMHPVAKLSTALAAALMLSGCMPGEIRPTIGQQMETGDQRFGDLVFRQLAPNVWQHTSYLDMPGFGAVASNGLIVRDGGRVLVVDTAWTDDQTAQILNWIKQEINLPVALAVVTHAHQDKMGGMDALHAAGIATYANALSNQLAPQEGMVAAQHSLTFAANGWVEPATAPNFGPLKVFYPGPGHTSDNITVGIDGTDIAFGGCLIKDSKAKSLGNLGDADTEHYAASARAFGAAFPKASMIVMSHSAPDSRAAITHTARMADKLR", "assay": "qHTS to identify inhibitors of the New Delhi Metallo-beta-lactamase (NDM): assay validation screen against the NCATS LOPAC Collection (AID 1794843)", "summary_of_the_method": "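NDM-1 at 2 nM final in 50 mM HEPES pH 7.0, 1 uM ZnSO4, 0.01% Tween20, preincubated with LOPAC compounds pinned in DMSO; 50 uM nitrocefin (stock) added. Hydrolysis read as absorbance at 485 nm in the plateau phase.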"}, "[4]": {"molecular_target": "Glutathione peroxidase 1 (Homo sapiens) (UniProt P07203)", "sequence (P07203 whole entry, looked up)": "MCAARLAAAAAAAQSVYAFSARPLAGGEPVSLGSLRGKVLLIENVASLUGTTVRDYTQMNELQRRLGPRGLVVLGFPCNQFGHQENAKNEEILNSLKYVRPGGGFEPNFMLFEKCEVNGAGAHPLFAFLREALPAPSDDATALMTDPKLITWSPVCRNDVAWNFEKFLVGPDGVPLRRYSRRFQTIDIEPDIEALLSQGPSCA", "assay": "Primary qHTS Assay for Inhibitors of Recombinant Selenoprotein Glutathione Peroxidase 1 (GPX1) (AID 1845191); note: nearly all actives have a fitted effect of over 65% in size; note: potency is the fitted concentration of half-maximal effect", "summary_of_the_method": "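GR-coupled readout: NADPH consumption tracked by fluorescence, ex 340/em 450 nm, at t=0 and after 15 min at RT. Final mix 10 nM GPX1, 1 mM GSH, 0.5 mM CHP, 0.5 mM NADPH, 100 nM GR, 0.01% BSA, following 30 min enzyme–compound preincubation.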"}, "[5]": {"molecular_target": "Phospholipid hydroperoxide glutathione peroxidase GPX4 (Homo sapiens) (UniProt P36969)", "sequence (P36969 whole entry, looked up)": "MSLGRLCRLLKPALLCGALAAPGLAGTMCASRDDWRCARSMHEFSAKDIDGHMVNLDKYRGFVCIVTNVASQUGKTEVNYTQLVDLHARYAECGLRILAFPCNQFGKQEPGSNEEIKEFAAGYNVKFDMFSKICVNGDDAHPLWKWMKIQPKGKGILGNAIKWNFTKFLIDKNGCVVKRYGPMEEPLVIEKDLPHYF", "assay": "Primary qHTS Assay for Inhibitors of Recombinant Selenoprotein Glutathione Peroxidase 4 (GPX4) (AID 1845192); note: nearly all actives have a fitted effect of over 65% in size", "summary_of_the_method": "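Steps: GPX4 plus compound, 30 min RT; add GR/GSH/NADPH master mix; start with cumene hydroperoxide; read 340/450 nm fluorescence at 0 and 15 min. Finals were 200 nM GPX4, 1 mM GSH, 0.5 mM CHP, 0.5 mM NADPH, 100 nM GR.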"}, "[6]": {"assay": "NCATS anti-infectives library activity on HEK293 viability as a counter-qHTS vs the C. elegans viability qHTS (AID 1745854)", "summary_of_the_method": "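Counter-screen for cytotoxicity: HEK293, 24 hr, 37C, compounds up to 41.7 uM final (a dilution series, 1:5). Readout CellTiter-Glo luminescence, 10 min RT. Digitonin control, 83.3 uM final.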"}, "[7]": {"assay": "NCATS anti-infectives library activity on the primary C. elegans qHTS viability assay (AID 1745855; calls by dose curve; note: potency is the fitted concentration of half-maximal effect)", "conditions": "C. elegans worm area imaging, day 7", "summary_of_the_method": "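GFP read-out by 488 nm laser cytometry at day 0, 3 and 7, gated on object perimeter, area and peak intensity, scored viability of PE254-GFP-FLuc worms exposed to compound in S medium with bacterial capsules at 21 °C.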"}, "[8]": {"molecular_target": "Nuclear receptor subfamily 1 group I member 3 (Homo sapiens) (UniProt Q14994)", "sequence (Q14994 whole entry, looked up)": "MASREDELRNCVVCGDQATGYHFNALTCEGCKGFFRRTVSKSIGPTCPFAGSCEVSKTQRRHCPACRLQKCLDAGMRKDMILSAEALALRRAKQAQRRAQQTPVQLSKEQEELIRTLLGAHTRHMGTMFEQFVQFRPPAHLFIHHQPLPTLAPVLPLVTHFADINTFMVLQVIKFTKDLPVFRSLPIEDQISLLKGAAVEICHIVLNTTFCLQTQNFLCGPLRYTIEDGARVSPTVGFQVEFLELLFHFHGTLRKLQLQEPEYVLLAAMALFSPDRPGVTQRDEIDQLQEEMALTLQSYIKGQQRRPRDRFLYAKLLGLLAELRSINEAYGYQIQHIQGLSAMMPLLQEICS", "assay": "Primary qHTS for antagonist of constitutive androstane receptor (CAR) against the NCATS DSHEA and TCM libraries (AID 1794836);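 note: HepG2 cells stably expressing hCAR with CYP2B6 luciferase reporter stimulated by CITCO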", "summary_of_the_method": "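HepG2-CYP2B6-hCAR cells, attached 5 h, given compounds plus CITCO agonist […], incubated 24 h at 37 C. Luciferase luminescence read, multiplexed with CellTiter-Fluor viability (Ex/Em 405/540 nm).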"}, "[9]": {"molecular_target": "Luciferin 4-monooxygenase (Photinus pyralis) (UniProt P08659)", "assay": "Primary firefly luciferase (FLuc) qHTS assay for identification of artifact compounds. (AID 1845220); note: nearly all actives have a fitted effect of over 60% in size", "conditions": "outcome: at 54.1 µM (top of the series) unless noted", "summary_of_the_method": "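Titrated compounds were incubated 15 min at RT, protected from light, with luciferin and ATP at 10 uM; reaction started with 10 nM FLuc, luminescence imaged at 5 min, and concentration-response fitted by Hill equation.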"}, "[10]": {"assay": "Primary fluorescence-based thiol-reactive (MSTI) qHTS assay for identification of artifact compounds. (AID 1845221); note: nearly all actives have a fitted effect of over 65% in size", "summary_of_the_method": "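MSTI probe at 4 uM final in 2% DMSO/PBS pH 7.4; compounds, 1 h at room temperature in dark. Fluorescence Ex/Em 525/598 nm, normalised to Acetyl-MSTI and MSTI, fitted to 4-parameter Hill.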"}}, "note": "Inconclusive results are not listed. Where a call stands in place of a potency, no number is given. Calls of active or inactive are those of the source. Unless noted, calls come from the whole dose curve; as a rule, active = well fitted curve in the direction sought with a large enough effect; inconclusive = small, poorly fitted or top-dose-only effect, or another doubt; inactive = no such curve, though single readings can be large; an effect the other way counts as inactive or inconclusive."}
{"smiles": "NCCc1c[nH]c2ccccc12", "values": [{"measurement": "activity", "setting": "[1]", "value": -8.81, "unit": "%"}, {"measurement": "activity", "setting": "[2]", "value": -14.8, "unit": "%"}, {"measurement": "outcome", "setting": "[3]", "value": "inactive"}, {"measurement": "Potency", "setting": "[4]", "value": "inactive"}, {"measurement": "Potency", "setting": "[5]", "value": "inactive"}]}
{"smiles": "CNCCc1c[nH]c2ccc(O)cc12", "values": [{"measurement": "activity", "setting": "[1]", "value": -11.4, "unit": "%"}, {"measurement": "activity", "setting": "[2]", "value": 0.784, "unit": "%"}, {"measurement": "Potency", "setting": "[4]", "value": "inactive"}, {"measurement": "Potency", "setting": "[5]", "value": "inactive"}]}
{"smiles": "c1ccc(C2(c3ccccc3)CC2C2=NCCN2)cc1", "note": "(stereo unspecified)", "values": [{"measurement": "outcome", "setting": "[3]", "value": "inactive"}, {"measurement": "Potency", "setting": "[4]", "value": "inactive"}, {"measurement": "Potency", "setting": "[5]", "value": "inactive"}]}
{"smiles": "CCCCCC[C@H]1C(=O)O[C@H](C)[C@H](NC(=O)c2cccc(NC=O)c2O)C(=O)O[C@@H](C)[C@@H]1OC(=O)CC(C)C", "values": [{"measurement": "Potency", "setting": "[6]", "value": "inactive"}, {"measurement": "Potency", "setting": "[7]", "value": "7.27 µM (active)"}, {"measurement": "Potency", "setting": "[4]", "value": "inactive"}]}
{"smiles": "NC(=NCCC[C@H](N)C(=O)O)N[N+](=O)[O-]", "values": [{"measurement": "outcome", "setting": "[3]", "value": "inactive"}, {"measurement": "Potency", "setting": "[4]", "value": "inactive"}, {"measurement": "Potency", "setting": "[5]", "value": "inactive"}]}
{"smiles": "CNCCc1ccc(O)c(O)c1", "values": [{"measurement": "activity", "setting": "[1]", "value": -0.877, "unit": "%"}, {"measurement": "activity", "setting": "[2]", "value": 1.2, "unit": "%"}, {"measurement": "outcome", "setting": "[3]", "value": "inactive"}, {"measurement": "Potency", "setting": "[4]", "value": "inactive"}, {"measurement": "Potency", "setting": "[5]", "value": "inactive"}]}
{"smiles": "O=S(=O)(F)Cc1ccccc1", "values": [{"measurement": "Potency", "setting": "[6]", "value": "inactive"}, {"measurement": "Potency", "setting": "[4]", "value": "inactive"}, {"measurement": "Potency", "setting": "[5]", "value": "inactive"}]}
{"smiles": "O=C(Cc1ccc(Cl)c(Cl)c1)N1CCCCC1CN1CCCC1", "note": "(stereo unspecified)", "values": [{"measurement": "outcome", "setting": "[3]", "value": "inactive"}, {"measurement": "Potency", "setting": "[4]", "value": "inactive"}, {"measurement": "Potency", "setting": "[5]", "value": "inactive"}]}
{"smiles": "CC1=C(C/C=C(\\C)CCC[C@H](C)CCC[C@H](C)CCCC(C)C)C(=O)c2ccccc2C1=O", "values": [{"measurement": "outcome", "setting": "[8]", "value": "inactive"}]}
{"smiles": "CC(C)NC(C)Cc1ccc(I)cc1", "note": "(stereo unspecified)", "values": [{"measurement": "activity", "setting": "[1]", "value": -9.49, "unit": "%"}, {"measurement": "activity", "setting": "[2]", "value": 2.34, "unit": "%"}, {"measurement": "outcome", "setting": "[3]", "value": "inactive"}, {"measurement": "Potency", "setting": "[4]", "value": "inactive"}, {"measurement": "Potency", "setting": "[5]", "value": "inactive"}]}
{"smiles": "C#CCOC(=O)C1=CCCN(C)C1", "values": [{"measurement": "outcome", "setting": "[3]", "value": "inactive"}, {"measurement": "Potency", "setting": "[4]", "value": "inactive"}, {"measurement": "Potency", "setting": "[5]", "value": "inactive"}]}
{"smiles": "NCCc1c[nH]c2ccc(O)cc12", "values": [{"measurement": "outcome", "setting": "[3]", "value": "inactive"}, {"measurement": "Potency", "setting": "[4]", "value": "inactive"}, {"measurement": "Potency", "setting": "[5]", "value": "inactive"}]}
{"smiles": "O=C(Oc1ccc([N+](=O)[O-])cc1)N1CCC(C(O)(c2ccc3c(c2)OCO3)c2ccc3c(c2)OCO3)CC1", "values": [{"measurement": "Potency", "setting": "[6]", "value": "inactive"}, {"measurement": "Potency", "setting": "[4]", "value": "inactive"}, {"measurement": "Potency", "setting": "[5]", "value": "inactive"}, {"measurement": "outcome", "setting": "[9]", "value": "inactive"}, {"measurement": "Potency", "setting": "[10]", "value": "inactive"}]}
{"smiles": "Clc1cnc(Oc2ccc(Oc3ncc(Cl)cc3Cl)cc2)c(Cl)c1", "values": [{"measurement": "outcome", "setting": "[3]", "value": "inactive"}, {"measurement": "Potency", "setting": "[4]", "value": "inactive"}, {"measurement": "Potency", "setting": "[5]", "value": "inactive"}]}
{"smiles": "C[C@@H]1O[C@H](C[N+](C)(C)C)C[C@H]1O", "values": [{"measurement": "outcome", "setting": "[3]", "value": "inactive"}, {"measurement": "Potency", "setting": "[4]", "value": "inactive"}, {"measurement": "Potency", "setting": "[5]", "value": "inactive"}]}
{"smiles": "C[C@]12CCC3C(CC[C@H]4C[C@H](O)CC[C@]34C)C1CC[C@@H]2C(=O)CO", "note": "(stereo partly specified)", "values": [{"measurement": "outcome", "setting": "[3]", "value": "inactive"}, {"measurement": "Potency", "setting": "[4]", "value": "inactive"}, {"measurement": "Potency", "setting": "[5]", "value": "inactive"}]}
{"smiles": "O=C(O)C(Cl)Cl", "values": [{"measurement": "Potency", "setting": "[4]", "value": "inactive"}]}
{"smiles": "S=C(SSC(=S)N1CCCCC1)N1CCCCC1", "values": [{"measurement": "Potency", "setting": "[4]", "value": "12.8 µM (active)"}]}
{"smiles": "CCCCc1ccc(C(=O)O)nc1", "values": [{"measurement": "outcome", "setting": "[3]", "value": "inactive"}, {"measurement": "Potency", "setting": "[4]", "value": "inactive"}, {"measurement": "Potency", "setting": "[5]", "value": "inactive"}]}
{"smiles": "NC(N)=NOCCC(N)C(=O)O", "note": "(stereo unspecified)", "values": [{"measurement": "outcome", "setting": "[3]", "value": "inactive"}, {"measurement": "Potency", "setting": "[4]", "value": "inactive"}, {"measurement": "Potency", "setting": "[5]", "value": "inactive"}]}
{"smiles": "CCCN1CCC[C@H](c2cccc(O)c2)C1", "values": [{"measurement": "outcome", "setting": "[3]", "value": "inactive"}, {"measurement": "Potency", "setting": "[4]", "value": "inactive"}, {"measurement": "Potency", "setting": "[5]", "value": "inactive"}]}
